In PubChem BioAssay (NCI):
This is part of a sample that, as a whole, favours compounds with a hit. Of some 83,000 tested, about 20% had one in any assay.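 Compound tested at a single concentration for 48 hours in 96-well plates; a percent growth value below 10 was scored as active.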 Unmarked numbers belong to inactive results. Calls of active or inactive are those of the source.

How the values were obtained:
Assay in all cases: NCI-60 one-dose screen, 48 h (100 = growth as untreated, 0 = no growth, -100 = all killed)
DU-145 prostate = conditions: 10 µM unless noted
K-562 leukemia = conditions: 10 µM unless noted
MALME-3M melanoma = conditions: 10 µM unless noted
MDA-MB-231 breast = conditions: 10 µM unless noted
RXF 393 renal = conditions: 10 µM unless noted
SF-268 CNS = conditions: 10 µM unless noted
SF-295 CNS = conditions: 10 µM unless noted
SF-539 CNS = conditions: 10 µM unless noted
UACC-257 melanoma = conditions: 10 µM unless noted
M14 melanoma = conditions: 10 µM unless noted
HCT-15 colon = conditions: 10 µM unless noted
HT29 colon = conditions: 10 µM unless noted
SNB-75 CNS = conditions: 10 µM unless noted
SNB-19 CNS = conditions: 10 µM unless noted
U251 CNS = conditions: 10 µM unless noted
PC-3 prostate = conditions: 10 µM unless noted
SK-MEL-5 melanoma = conditions: 10 µM unless noted
UACC-62 melanoma = conditions: 10 µM unless noted
LOX IMVI melanoma = conditions: 10 µM
SK-MEL-28 melanoma = conditions: 10 µM unless noted

Structure (SMILES)	growth (DU-145 prostate)	growth (K-562 leukemia)	growth (MALME-3M melanoma)	growth (MDA-MB-231 breast)	growth (RXF 393 renal)	growth (SF-268 CNS)	growth (SF-295 CNS)	growth (SF-539 CNS)	growth (UACC-257 melanoma)	growth (M14 melanoma)	growth (HCT-15 colon)	growth (HT29 colon)	growth (SNB-75 CNS)	growth (SNB-19 CNS)	growth (U251 CNS)	growth (PC-3 prostate)	growth (SK-MEL-5 melanoma)	growth (UACC-62 melanoma)	growth (LOX IMVI melanoma)	growth (SK-MEL-28 melanoma)
CC(C)Sc1ncnc2nc[nH]c12	121%	113%	109%	105%	93%	121%	107%	100%	91.7%	105%	103%	113%	115%	99.5%	107%	91.6%	104%	93.3%	100%	82.8%
CCCCCCCCCCCCCCCCCCSC(=N)N	59.2%	40.4%	82.8%	29.5%	71.5%	60.8%	80.9%	86.6%	80.5%	60%	66.6%	28.4%	88.6%	89.2%	72.3%	65%	98.3%	77.6%	52.7%	93.5%
Cc1cccc(-[n+]2noc(N)n2)c1	75.4%	20.2%	86.4%	53.7%	99.1%	81.9%	84.5%	91.6%	95.2%	88.4%	66.4%	102%	82.1%	81.4%	86%	60.3%	97.4%	40.7%	46.9%	113%
CCOc1ccccc1NC(=O)CCl	105%	86.8%	92.2%	83.8%	93.9%	91.7%	87.4%	114%	102%	79.1%	85.9%	89.3%	88.3%	101%	29%	83.5%	71.2%	83.7%	85.3%	87%
CCCCc1ccc2nc(NC(=O)OC)[nH]c2c1	-2.08% (active)	-20.4% (active)	48.1%	13%	20.9%	28.8%	-5.83% (active)	-51.1% (active)	69%	8.08% (active)	7.85% (active)	12.2%	65.1%	14.7%	22.2%	22.5%	-49.2% (active)	41%	25.2%	58.8%
COc1ccc2c(Cl)cc(NC(=O)Nc3c(C)cccc3C)nc2c1	82.6%	72.6%	-1.2% (active)	62.7%	36.3%	81.1%	0.445% (active)	90.1%	76.8%	85.6%	95.7%	88%	-24.7% (active)	79.3%	76.1%	72.4%	63.6%	87.7%	60.7%	97%
CC(=O)N=c1ccc2nc3c(cc(N)c4ccccc43)oc-2c1	-96% (active)	-55.7% (active)	-67.3% (active)	-9.2% (active)	14%	-11.1% (active)	-65.7% (active)	-71.2% (active)	-81.5% (active)	-68.8% (active)	-75.5% (active)	1.15% (active)	34%	-11.1% (active)	-73.7% (active)	2.46% (active)	-100% (active)	-61.2% (active)	-74.3% (active)	-2.3% (active)
CCCC(OC(C)=O)c1ccc2c(c1)OCO2 (stereo not given)	104%	99%	91.9%	113%	104%	102%	105%	105%	94.9%	102%	115%	103%	96.9%	105%	96%	102%	102%	102%	103%	106%
C=CCC(OC(C)=O)c1ccc(C(C)C)cc1 (stereo not given)	118%	108%	124%	122%	113%	110%	126%	104%	105%	114%	107%	92.5%	102%	101%	122%	99.1%	117%	105%	104%	120%
C=CCC(OC(C)=O)c1ccc(OC)c(OC)c1 (stereo not given)	121%	116%	124%	128%	124%	97.8%	101%	108%	103%	108%	104%	107%	98.8%	109%	101%	92.5%	119%	107%	107%	132%
Nc1cc2ccccc2c(O)c1O	92.7%	5.25% (active)	-39% (active)	-19.9% (active)	-52.5% (active)	53.6%	85%	16.2%	89.4%	93.3%	16%	95.8%	90.4%	90.2%	40.2%	43.7%	74.7%	90.9%	-52.6% (active)	110%
Cc1ccc(O)c(N)c1	122%	113%	103%	92.8%	117%	112%	131%	103%	111%	108%	106%	112%	87.7%	101%	103%	94.7%	103%	81.5%	105%	122%
N#CC1(O)CCCCC1	103%	102%	104%	118%	110%	98.5%	103%	105%	90.2%	95.7%	99.6%	104%	49.2%	108%	94.7%	95.2%	106%	106%	91.7%	109%
CN(C(=S)S(=O)(=O)C12CC3CC(CC(C3)C1)C2)c1ccccc1	95.3%	72%	108%	88.9%	111%	94.5%	105%	97.6%	87.3%	107%	83.7%	105%	98.9%	102%	108%	82.8%	101%	91.8%	81.1%	107%
O=S1(=O)c2ccccc2Oc2ccccc21	107%	114%	110%	110%	90.7%	107%	91.8%	96.1%	103%	101%	101%	99.6%	80.5%	104%	94%	92.7%	108%	102%	102%	99.4%
CC12CCC3c4ccc(O)cc4CCC3C1CCC2=O (stereo not given)	112%	93.9%	113%	83.5%	103%	99%	112%	96.6%	93.8%	102%	101%	96.4%	93.4%	98.2%	101%	85.3%	101%	94.6%	103%	106%
